A short description of test [1]: HepG2 liver cancer cell viability effects, profiling panel, resazurin fluorescence, 24 h, PK04 Diversity Set (AID 1172). Further: test concentration not given here. As to conditions: higher = more signal. On the technique in general: Resazurin is reduced to fluorescent resorufin, in cell work by metabolically active cells.
Test [2] in a line: basal S. cerevisiae growth modulation, no modifier, primary screen, OD600, strain BY4716, 24 h, basal condition (AID 1173). As to conditions: OD600, 24 h, higher = more signal, called active from +8 up or from −8 down.
Test [3] can be described thus: MM1S myeloma cell viability, profiling panel, resazurin fluorescence, basal, 24 h, PK04 Diversity Set (AID 1174).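 Further: MM1S multiple myeloma cell line; test concentration not given here.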 As to conditions: higher = more signal, called active from +8 up or from −8 down.
Test [4] addresses Dihydroorotate dehydrogenase (quinone), mitochondrial (Plasmodium falciparum (isolate 3D7)) (UniProt Q08210). Kind of test: PfDHODH enzyme inhibitors, primary screen, biochemical, C-terminal His tag, absorbance 600 nm (AID 1175).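 Further: recombinant parasite enzyme with a five histidine tag at its C terminus; test concentration not given here.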 As to conditions: DCIP absorbance 600 nm, higher = more signal, called active from +8 up or from −8 down.
Test [5] in a line: P. aeruginosa biofilm formation inhibitors, primary screen, strain PAO1, LB-PBS medium, absorbance 600 nm (AID 1176). Further: test concentration not given here. As to conditions: P. aeruginosa PAO1 growth/biofilm, A600, 12 h; higher = more signal.
Test [6] is described as follows: S. cerevisiae RM11-1a growth modifiers, primary screen, strain RM11-1a, OD600, basal, 24 h (AID 1177).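 Further: cultures grown under basal conditions with no added stressor; test concentration not given here.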 As to conditions: OD600, 24 h, higher = more signal, called active from +8 up or from −8 down.
The nature of test [7]: E. coli acrAB mutant growth effects, primary screen, E. coli filamentation inducers, strain DRC39, OD650, 24 h (AID 1178).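 Further: growth measured as culture turbidity by optical density at 650 nm; test concentration not given here.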 As to conditions: higher = more signal, called active from +8 up or from −8 down.
Test [8] can be described thus: E. coli acrAB mutant growth effects, primary screen, E. coli filamentation inducers, strain DRC39, OD650, 48 h (AID 1179).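 Further: screen aims at cell division blockers that make cells filament.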 As to conditions: E. coli DRC39 delta-acrAB growth, higher = more signal, called active from +8 up or from −8 down.
Test [9] is described as follows: RPMI8226 myeloma cell viability, profiling panel, resazurin fluorescence, basal, 24 h, PK04 Diversity Set (AID 1180).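 Further: RPMI8826 multiple myeloma cell line at 5000 cells per well; test concentration not given here.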 As to conditions: higher = more signal.
The target in test [10] is E3 ubiquitin-protein ligase XIAP (Homo sapiens) (UniProt P98170). As to the kind of experiment: XIAP binders, primary screen, biophysical, small-molecule microarray, fluorescence 635 nm (AID 1181).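 Further: score merges 667 nm emission and signal to noise over triplicate slides.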 As to conditions: small-molecule microarray binding, higher = more signal.

Structures are written as SMILES. Calls of active or inactive are those of the source. Unless noted, how the calls were made is not given here.

Sequence of Dihydroorotate dehydrogenase (quinone), mitochondrial (Plasmodium falciparum (isolate 3D7)) (Q08210 whole entry, looked up): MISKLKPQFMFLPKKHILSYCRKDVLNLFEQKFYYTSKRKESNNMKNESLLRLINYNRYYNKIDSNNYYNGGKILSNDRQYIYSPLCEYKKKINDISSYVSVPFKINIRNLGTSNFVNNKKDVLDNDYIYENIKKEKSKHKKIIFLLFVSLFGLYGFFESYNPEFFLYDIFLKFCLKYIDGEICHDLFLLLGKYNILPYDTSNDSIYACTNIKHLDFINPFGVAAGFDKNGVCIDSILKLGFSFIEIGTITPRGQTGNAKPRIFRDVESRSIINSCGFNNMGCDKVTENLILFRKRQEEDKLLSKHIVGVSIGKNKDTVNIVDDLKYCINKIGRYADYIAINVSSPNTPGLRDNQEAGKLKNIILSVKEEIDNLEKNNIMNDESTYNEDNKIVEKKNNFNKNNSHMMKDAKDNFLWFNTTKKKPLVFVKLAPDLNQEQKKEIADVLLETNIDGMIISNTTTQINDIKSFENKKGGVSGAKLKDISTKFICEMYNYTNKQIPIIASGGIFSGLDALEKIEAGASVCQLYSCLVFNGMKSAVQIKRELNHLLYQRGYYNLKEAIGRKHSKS
Sequence of E3 ubiquitin-protein ligase XIAP (Homo sapiens) (P98170 whole entry, looked up): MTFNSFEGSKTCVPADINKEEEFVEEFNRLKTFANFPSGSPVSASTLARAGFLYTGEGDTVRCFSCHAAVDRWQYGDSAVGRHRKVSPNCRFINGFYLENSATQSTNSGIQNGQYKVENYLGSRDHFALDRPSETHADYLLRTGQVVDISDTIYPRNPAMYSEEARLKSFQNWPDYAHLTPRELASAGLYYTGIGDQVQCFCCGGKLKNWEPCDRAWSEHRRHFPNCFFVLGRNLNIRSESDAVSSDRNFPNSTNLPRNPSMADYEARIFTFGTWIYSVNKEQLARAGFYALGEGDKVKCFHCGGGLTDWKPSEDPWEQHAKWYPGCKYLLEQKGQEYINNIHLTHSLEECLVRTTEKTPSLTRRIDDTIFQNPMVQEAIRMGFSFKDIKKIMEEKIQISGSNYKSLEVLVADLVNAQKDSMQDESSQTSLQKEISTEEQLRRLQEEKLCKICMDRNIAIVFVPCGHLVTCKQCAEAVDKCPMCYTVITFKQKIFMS

`O=C1c2ccccc2[C@@]2(Cc3ccccc3N(CC(F)(F)F)C2=O)[C@H](c2ccc(CO)cc2)N1Cc1ccccc1`: the z-score in test [1] is -0.584; in [2], 0.714 (inactive); in test [3], -0.0925 (inactive); in [5], 0.118 (inactive); in [6], -0.224 (inactive); in [7] it was 0.117 (inactive). Besides, the z-score in test [8] is -1.66 (inactive); in test [9], -0.341. The composite z-score in test [4] was -17.8 (active); in test [10], -0.231.

For `COc1cc(CO)cc(I)c1O[C@H]1C=C(C(=O)NCCO)C[C@@H](N(CCN2CCOCC2)C(=O)C2CCCO2)[C@@H]1O` (stereo not given in full), the z-score in test [1] was 0.687; in [2], -0.371 (inactive); in test [3], -0.202 (inactive); in [5], -0.365 (inactive); in test [6], 0.772 (inactive); in [7] it was 2.09 (inactive). Besides, the z-score in [8] was 1.21 (inactive); in test [9], 0.716. The composite z-score in test [4] is 0.826 (inactive); in [10], -0.117.

Regarding `CCOC(=O)C[C@H]1[C@H](OC(=O)c2ccc(-c3ccccc3)cc2)[C@@H](NC(=O)C2CCCCC2)c2cc(OCCCO)ccc2N1C(=O)Cc1ccc(OC)cc1`, the z-score in [1] was -0.0995; in test [2], 0.857 (inactive); in test [3], -0.456 (inactive); in test [5], 0.55 (inactive); in [6], -0.442 (inactive); in test [7], 0.0009 (inactive). Besides, the z-score in test [8] was 0.0016 (inactive); in [9], -0.131. The composite z-score in [4] was -0.175 (inactive); in test [10] it was -0.144.

Take `CCCC=C(CCC)[C@@H](NC(=O)c1ccc(C(=O)OC)cc1)c1ccc(C(=O)OC)cc1`: the z-score in test [1] is -0.179; in test [2] it was 1.24 (inactive); in test [3], -0.64 (inactive); in test [5] it was 1.1 (inactive); in [6], 1.55 (inactive); in test [7], -1.1 (inactive). Further, the z-score in test [8] was -0.486 (inactive); in test [9], -0.358. For the same compound, the composite z-score in [4] is 0.138 (inactive); in test [10], 0.0627.

As to `COC(=O)[C@@]1(Cc2ccc(F)cc2)[C@H]2c3cc(C(=O)N4CCCC4)n(C[C@H](O)CO)c3C[C@H]2CN1C(=O)c1ccccc1`, the z-score is -0.462 in test [1]; 0.897 (inactive) in test [2]; -0.765 (inactive) in [3]; 0.812 (inactive) in [5]; -0.108 (inactive) in [6]; -0.645 (inactive) in test [7]. Also, the z-score in test [8] was -0.0414 (inactive); in test [9], -0.797. The results for the composite z-score in [4] and in [10] were -0.323 (inactive) and 0.0811, respectively.

For `C=C(C(=O)CC[C@H](OC(=O)c1ccccc1-c1ccccc1C(=O)O)c1ccc(OCCO)cc1)C(C)C`, the z-score in [1] is 0.0716; in test [2], -1.02 (inactive); in [3], -0.22 (inactive); in [5] it was 0.509 (inactive); in [6] it was -0.711 (inactive); in test [7], -0.0716 (inactive). Also, the figures for the z-score in test [8] and in test [9] were -0.698 (inactive) and 0, respectively. The composite z-score is -0.311 (inactive) in [4] and 0.125 in [10].

On to `C=C(COC)/C(=C/C[C@@H](OC(C)=O)c1cccc(OCCO)c1)c1cnc2ccccc2c1`, for which the z-score in test [1] is -0.469; in test [2], -7.06 (inactive); in [3], -0.732 (inactive); in [5], 0.203 (inactive); in test [6], 0.179 (inactive); in [7], -0.672 (inactive). For the same compound, the results for the z-score in test [8] and in test [9] were -0.303 (inactive) and -0.311, respectively. For the same compound, the composite z-score in test [4] was -7.29 (inactive); in test [10], 0.133.

With `C=C(C)C1CN([C@H](CO)c2ccccc2)C(=O)/C1=C\c1ccccc1` (stereo not given in full), the z-score in [1] is -0.607; in test [2] it was -5.73 (inactive); in test [3] it was 0.44 (inactive); in test [5] it was -0.234 (inactive); in test [6], 0.119 (inactive); in test [7] it was 0.408 (inactive). For the same compound, the z-score in [8] is -0.719 (inactive); in test [9], 0.064. In addition, the results for the composite z-score in test [4] and in [10] were -2.88 (inactive) and 0.126, respectively.

In the case of `CS(=O)(=O)CCOC(=O)C1=CC(CCCO)=CC(C2CC2)N(Cc2sc3ccccc3c2Cl)C=C1C(=O)OCCS(C)(=O)=O` (stereo not given), the z-score in test [1] is -0.0631; in test [2], -6.21 (inactive); in [3] it was -0.548 (inactive); in test [5] it was 0.0478 (inactive); in test [6], 0.155 (inactive); in [7] it was 0.564 (inactive). Further, the z-score in test [8] was 0.156 (inactive); in test [9], -0.541. The composite z-score was -0.559 (inactive) in test [4] and 0.431 in test [10].

On to `C=CC[C@@]1(C(=O)NCCCOC)N=C(c2ccc(OCCCO)cc2)O[C@@H]1c1ccccc1CN=[N+]=[N-]`, for which the z-score is 0.891 in test [1]; -0.574 (inactive) in [2]; 0.961 (inactive) in [3]; -0.248 (inactive) in test [5]; -0.343 (inactive) in test [6]; 0.914 (inactive) in [7]. The z-score is 0.831 (inactive) in [8] and 0.803 in [9]. Further, the composite z-score was 0.346 (inactive) in test [4] and 0.289 in test [10].

Regarding `CCCCCCc1nc(Cc2cc(OC)c(OC)c(OC)c2)c(C)c2c1[Si](C(C)C)(C(C)C)OC2`, the z-score is -0.422 in test [1]; -0.944 (inactive) in test [2]; 0.328 (inactive) in [3]; 0.055 (inactive) in [5]; -0.599 (inactive) in test [6]; 1.4 (inactive) in [7]. In addition, the z-score in test [8] is 0.707 (inactive); in test [9] it was 0.556. For the same compound, the composite z-score is -3.29 (inactive) in [4] and 0.146 in test [10].

As to `NCCCCCCNC(=O)[C@@H]1C[C@@H]2C(=O)NCC(=O)N2[C@@H]1c1cccc(OCCO)c1`, the z-score in [1] is -0.903; in test [2], -0.277 (inactive); in test [3], 0.717 (inactive); in test [5] it was -0.0617 (inactive); in [6], -0.121 (inactive); in test [7] it was 0.295 (inactive). For the same compound, the z-score in [8] is 0.976 (inactive); in test [9], 0.438. Further, the composite z-score is -0.775 (inactive) in test [4] and -0.213 in test [10].

Turning to `COC(=O)C1=CC(c2ccc(CO)cc2)=CC(C2CC2)N(Cc2cc3c(cc2Br)OCO3)C=C1C(=O)OC` (stereo not given), the z-score in test [1] was -0.0995; in test [2], -3.02 (inactive); in test [3], -1.42 (inactive); in test [5], 0.158 (inactive); in [6], -0.069 (inactive); in test [7] it was 0.164 (inactive). The z-score in test [8] was -0.0391 (inactive); in test [9] it was -1.25. The composite z-score in test [4] is -4.43 (inactive); in [10], 0.172.

(Values after PubChem BioAssay.)
